Tb PYK inh – inhibitors of Trypanosoma brucei pyruvate kinase | TbPYK enzyme, Kinase-Glo Plus ATP luminescence, 45 min | Potency, µM (series often up to 76.8 µM), for the others: at the top dose activity, negative = inhibition, actives largely listed as inhibitors | actives 0.12% (n = 410,000) | AID 624173; also: % is scaled to controls: 0 for no effect and ±100 for the full control effect; nearly all actives have a fitted effect of over 50% in size
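Screened from lowest to highest concentration, compounds were pinned into TbPYK/substrate mixtures, and ADP (130 uM final) was added. Plates sat at room temperature for 45 min prior to Kinase-Glo Plus detection by luminescence.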
SARS PLP yeast – SARS-CoV PLP inhibition in yeast | actives 0.19% (n = 330,000) | S. cerevisiae expressing SARS-CoV PLpro, growth rescue | Potency, µM (highest dose often 32.9 µM), without a hit: at the top dose activity, positive = growth rescue, usual class: activators | AID 485353; calls by dose curve; also: 0% is about no effect; nearly all actives have a fitted effect of over 55% in size
Giardia FBPA inh-1 – Giardia lamblia aldolase inhibition | actives 0.71% (n = 290,000) | A8B2U2 | Potency, µM (highest dose often 59.6 µM), for the others: at the top dose activity, negative = inhibition, most hits filed as inhibitors | purified Giardia FBPA; also: % is scaled to controls: 0 for no effect and ±100 for the full control effect; nearly all actives have a fitted effect of over 55% in size
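Giardia FBPA (40 nM reagent) was preincubated 10 min at RT with compound (up to 57.5 uM final), then substrate plus GAPDH/TPI/NAD/arsenate coupling system with diaphorase/resazurin was added; resorufin fluorescence (525/598 nm) was read after 20 min.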
RE007 growth inh – less growth of the S. pombe RE007 Vpr strain. S. pombe RE007 Vpr strain, BacTiter-Glo ATP luminescence, 24 h. Potency, µM (series often up to 92.2 µM), for inactives: at the top dose activity change, negative = less growth, hits mostly inhibitors. AID 651644. actives 0.21% (n = 360,000); active = well fitted falling curve with a large enough effect; inconclusive = small, poorly fitted or top-dose-only effect; inactive = no such curve, though single readings can be large or run the other way; also: % is scaled to controls: 0 for no effect and ±100 for the full control effect; nearly all actives have a fitted effect of over 50% in size
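Fission yeast strain RE007, carrying one chromosomally integrated HIV-1 vpr copy, was seeded at OD 0.01 in PMG+AL medium with 23 nL pinned compound. After 24 h at 30 °C and 99% humidity, viability was read by BacTiter-Glo luminescence.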
LmPK inh – LmPK (Leishmania mexicana) enzyme inhibition; purified LmPK, Kinase-Glo ATP luminescence, 1 h; Potency, µM (titrated, usually from 57.5 µM), inactives show at the highest dose activity change, negative = inhibition, usual class: inhibitors; actives 0.37% (n = 290,000); also: % is scaled to controls: 0 for no effect and ±100 for the full control effect
Target sequence (Q27686 whole entry, looked up): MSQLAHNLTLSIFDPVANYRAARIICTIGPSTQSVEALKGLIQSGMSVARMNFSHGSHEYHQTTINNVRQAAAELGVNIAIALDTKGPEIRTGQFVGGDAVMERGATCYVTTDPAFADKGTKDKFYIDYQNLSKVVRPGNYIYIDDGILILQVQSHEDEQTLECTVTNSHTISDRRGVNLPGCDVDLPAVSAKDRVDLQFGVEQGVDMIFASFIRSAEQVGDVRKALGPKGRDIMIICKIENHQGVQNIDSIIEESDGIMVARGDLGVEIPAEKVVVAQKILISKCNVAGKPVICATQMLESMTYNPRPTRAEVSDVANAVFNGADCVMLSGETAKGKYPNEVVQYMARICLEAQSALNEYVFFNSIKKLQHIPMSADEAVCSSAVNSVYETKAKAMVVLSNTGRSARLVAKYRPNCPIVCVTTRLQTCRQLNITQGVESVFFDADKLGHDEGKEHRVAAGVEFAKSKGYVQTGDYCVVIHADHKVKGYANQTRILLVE
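Screened at intermediate enzyme activity to detect both inhibitors and activators: LmPK at 0.1 nM, with a 0.5 nM enzyme column as activation reference. PEP 0.5 mM, ADP 0.1 mM; ATP detected by luminescence after 1 h.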
Giardia growth – inhibitors of Giardia lamblia growth. shares compounds with Giardia FBPA inh-1. Giardia lamblia trophozoite growth inhibition. Potency, µM (highest dose often 57.5 µM), for inactives: at the highest dose activity change, negative = inhibition, most hits filed as inhibitors. actives 5% (n = 1,500). AID 2785;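 also: trophozoites exposed to compound for 48 h at 37 °C; % is scaled to controls: 0 for no effect and ±100 for the full control effect; nearly all actives have a fitted effect of over 70% in size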
Mammal cell tox – mammalian cytotoxicity of Giardia aldolase inhibitor hits; Potency, µM (doses to about 57.5 µM), for the others: top-dose viability change, negative = toxicity, hits mostly inhibitors; actives 4% (n = 1,500); shares compounds with Giardia FBPA inh-1; mammalian cell viability counter-screen, qHTS; AID 2786;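 also: Chinese hamster ovary cells used as mammalian cytotoxicity surrogate; viability measured as cellular ATP by luminescence; compound exposure lasted 48 h before reading; % is scaled to controls: 0 for no effect and ±100 for the full control effect; nearly all actives have a fitted effect of over 60% in size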
Giardia FBPA inh-2 – confirmation of Giardia fructose-bisphosphate aldolase inhibitors; actives 5% (n = 1,500); shares compounds with Giardia FBPA inh-1; Potency, µM (highest dose often 57.5 µM), for the others: at the top dose activity change, negative = inhibition, most hits filed as inhibitors; purified Giardia aldolase enzyme activity, qHTS; also: % is scaled to controls: 0 for no effect and ±100 for the full control effect; nearly all actives have a fitted effect of over 45% in size
Rabbit FBPA inh – selectivity test for Giardia aldolase inhibitors: rabbit aldolase; Potency, µM (series often up to 57.5 µM), for the others: at the top dose activity, negative = inhibition, actives largely listed as inhibitors; actives 4% (n = 1,500); shares compounds with Giardia FBPA inh-1; Rabbit muscle FBPA enzyme inhibition, selectivity counter-screen; AID 2794; also: % is scaled to controls: 0 for no effect and ±100 for the full control effect; nearly all actives have a fitted effect of over 60% in size
Target sequence (P00883 whole entry, looked up): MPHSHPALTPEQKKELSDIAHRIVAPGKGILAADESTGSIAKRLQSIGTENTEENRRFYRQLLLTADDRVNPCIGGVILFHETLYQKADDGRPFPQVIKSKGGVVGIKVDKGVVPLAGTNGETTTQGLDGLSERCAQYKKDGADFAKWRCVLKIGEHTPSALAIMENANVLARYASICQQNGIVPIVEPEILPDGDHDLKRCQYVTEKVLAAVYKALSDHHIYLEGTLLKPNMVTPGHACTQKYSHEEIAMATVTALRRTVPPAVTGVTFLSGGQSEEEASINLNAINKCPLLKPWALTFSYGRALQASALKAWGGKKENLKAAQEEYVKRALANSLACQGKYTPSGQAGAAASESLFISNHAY
GAPDH coupling – counter-screen for Giardia aldolase inhibitors: GAPDH coupling enzyme; actives 6% (n = 1,500); Potency, µM (titrated, usually from 57.5 µM), without a hit: top-dose activity change, negative = inhibition, hits mostly inhibitors; GAPDH coupling enzyme counterscreen, biochemical, qHTS; shares compounds with Giardia FBPA inh-1; AID 2795; also: % is scaled to controls: 0 for no effect and ±100 for the full control effect; nearly all actives have a fitted effect of over 55% in size
Numbers without * were called inactive; ? = inconclusive; nt = not tested or not shown; [ ] = dose if it differs, or a comment. An excerpt weighted towards active compounds, which were near 1.1% of everything screened. Unless noted, calls follow the shape of the dose curve; as a rule, active = well fitted curve in the direction sought with a large enough effect; inconclusive = small, poorly fitted or top-dose-only effect, or another doubt; inactive = no such curve, though single readings can be large; an effect the other way counts as inactive or inconclusive. Potency is read from the fitted curve at half-maximal effect.

SMILES	Tb PYK inh	SARS PLP yeast	Giardia FBPA inh-1	RE007 growth inh	LmPK inh	Giardia growth	Mammal cell tox	Giardia FBPA inh-2	Rabbit FBPA inh	GAPDH coupling
C[C@H]1[C@@H]2Cc3ccc(O)cc3[C@]1(C)CCN2CCc1ccccc1	-5%[157 µM]	nt	nt	nt	nt	nt	nt	nt	nt	nt
COc1ccc(OC)c(C2CC(=O)N3CN(c4ccc(C)c(Cl)c4)CSC3=C2C#N)c1 (stereo unspecified)	?	-1%	5µM*	-8%	8%	-7%[10.4 µM]	6%	?	?	-27%
O=C(Nc1nc2n(n1)C(c1ccccc1)C=C(c1ccccc1)N2)c1ccc(Cl)c([N+](=O)[O-])c1 (stereo unspecified)	3%	nt	nt	nt	nt	nt	nt	nt	nt	nt
COc1ccc(OCC(=O)NCCNC(=O)c2ccccn2)cc1	10%	-2%	8%	-8%	-7%	nt	nt	nt	nt	nt
COc1c(Cl)cc(Cl)cc1/C=C(\C#N)c1nc2ccccc2[nH]1	-5%	nt	nt	nt	nt	nt	nt	nt	nt	nt
O=C1CN(C(=S)NC(=O)c2ccccc2[N+](=O)[O-])CCN1	4%	-3%	11µM*	13%	-13%	?	-7%	0%	8%	12%
COc1cc(C(=O)NC(=S)Nc2nccs2)cc(OC)c1OC	-1%	-1%	14µM*	1%	-2%	?	-1%	-4%	13%	-6%
O=C(NC(=S)Nc1cccnc1)c1ccccc1	-1%	-5%	13µM*	10%	-2%	-19%	6%	1%	11%	7%
CCN1CCN(C(=O)c2ccc(-c3nc4ccccc4s3)s2)CC1	-3%	-7%	4%	-10%	-5%	nt	nt	nt	nt	nt
CCCNC(=O)CN1C(=O)COc2ccc(S(=O)(=O)N3CCCC3)cc21	11%	nt	nt	nt	nt	nt	nt	nt	nt	nt
Cc1snnc1C(=O)NC(=S)Nc1ccccc1	-4%	0%	13µM*	-12%	2%	26%	10%	4%	16%	2%
Cc1ccc(CN2CCN(Cc3ccco3)CC2)cc1	-1%	2%	16µM*	1%	-4%	-6%	2%	-2%	7%	-18%
COc1cc(-c2nc(C(=O)NCC3CCCO3)cc3c2[nH]c2ccccc23)cc(OC)c1OC (stereo unspecified)	-9%	16%	8.9µM*	0%	?	-9%	40µM*	-1%	-9%	-1%
C=CCNC(=S)NS(=O)(=O)c1cccs1	-8%	-1%	5.6µM*	-20%	-1%	-13%[38.3 µM]	10%	-14%	10%	-1%
COc1ccc(CNC(=O)CN(C)Cc2ccc(C(C)(C)C)cc2)cc1	7%	1%	22µM*	-3%	-12%	-10%[10.4 µM]	-6%	-5%	-5%	0%
COc1ccc(OC)c(NC(=O)C(C)n2c(=O)cc(C)c3c(C)nn(-c4ccccc4)c32)c1 (stereo unspecified)	0%	nt	nt	nt	nt	nt	nt	nt	nt	nt
O=c1oc(-c2ccc(C(F)(F)F)cc2)nn1Cc1cc(Cl)ccc1O	nt	nt	-8%	nt	nt	nt	nt	nt	nt	nt
CN(Cc1ccccc1)S(=O)(=O)c1ccc(F)c(C(=O)Nc2ccccc2C(F)(F)F)c1	-2%	nt	nt	nt	nt	nt	nt	nt	nt	nt
COc1cc(C2NC(=O)C(C#N)=C(Nc3cccc(C)c3)S2)ccc1O (stereo unspecified)	-2%	-2%	14µM*	2%	14%	7%[10.4 µM]	2%	-24%	4%	13%
O=c1oc2ccccc2c(O)c1Cc1cc(Cl)c2cccnc2c1O	-26%	10%	10µM*	0%	23%	?	6%	-6%	-18%	-13%
COc1ccc(/C=N/N=C2/NC(=O)C(CC(=O)O)S2)cc1OCc1ccccc1Cl (stereo unspecified)	?	11%	9%	27%	?	nt	nt	nt	nt	nt
Cc1cc(=O)c2c(O)c(O)ccc2o1	-9%	4%	10µM*	-13%	-2%	63%	11%	?	?	?
CCN1C(=NCc2ccc(OC)cc2)N[C@@H](c2ccccc2)[C@H](C(=O)OC)[C@H]1C	-10%	2%	19%	-10%	-8%	nt	nt	nt	nt	nt
Cc1ccc(Nc2cc(C)nn2-c2nc(C)cc(C)n2)cc1	5%	-23%	11%	?	2%	nt	nt	nt	nt	nt
CN(CCc1ccccn1)Cc1ccc(Cl)cc1Cl	27%	1%	18µM*	-7%	-4%	23%	5%	2%	0%	13%
SMILES	Tb PYK inh	SARS PLP yeast	Giardia FBPA inh-1	RE007 growth inh	LmPK inh	Giardia growth	Mammal cell tox	Giardia FBPA inh-2	Rabbit FBPA inh	GAPDH coupling
O=C(CN1CCOCC1)N1CCCc2ccccc21	20%	0%	13µM*	-17%	5%	?	-2%	0%	8%	0%
Cc1ccc(-n2c(O)c(/C=N/c3ncn[nH]3)c3ccccc3c2=O)cc1	-10%	-5%	0%	11%	-5%	nt	nt	nt	nt	nt
C=CCn1c(SCC(=O)c2ccc(O)c(O)c2)nnc1-c1cccnc1	-7%	-1%	16µM*	-13%	9%	27%[10.4 µM]	23%	-25%	-20%	-4%
O=C(CN1C(=O)C2(SCC(=O)N2c2ccc(F)c(F)c2)c2ccccc21)Nc1ccccc1F (stereo unspecified)	-7%	nt	nt	nt	nt	nt	nt	nt	nt	nt
CN1CC[C@]2(C)c3cc(O)ccc3N(C)[C@@H]12	nt	nt	1µM*	nt	nt	-2%[19.1 µM]	-23%[28.7 µM]	2.2µM*	3.2µM*	3.2µM*
CN(C)CCNC(=O)c1ccc2c(c1)N(Cc1ccccc1)C(=O)c1ccccc1S2(=O)=O	3%	nt	nt	nt	nt	nt	nt	nt	nt	nt
Cc1ccccc1-c1nc2ccccc2c(=O)n1/N=C/c1ccc([N+](=O)[O-])cc1	-3%	nt	nt	7%	nt	nt	nt	nt	nt	nt
CN(C)[C@@H]1C(=O)C(C(N)=O)=C(O)[C@@]2(O)C(=O)C3=C(O)c4c(O)cccc4[C@@](C)(O)C3C[C@@H]12 (stereo partly specified)	-5%	nt	nt	9%[18.4 µM]	nt	nt	nt	nt	nt	nt
S=C1NCCOCCNC(=S)NCCOCCOCCOCCN1	-14%	8%	4.5µM*	-11%	0%	-21%[38.3 µM]	-1%	7%	5%	1%
CCOc1cc2c(cc1OCC)C(CC(=O)O)N(C(=O)Nc1ccc(Br)c(C)c1)CC2 (stereo unspecified)	-4%	nt	nt	nt	nt	nt	nt	nt	nt	nt
CCN(CC)C(=O)Cn1c(=O)n(-c2ccc(Cl)cc2)c(=O)c2c3c(sc21)CCCCC3	-1%	nt	nt	nt	nt	nt	nt	nt	nt	nt
Cc1cnn(C(=S)NCc2ccco2)c1	-2%	9%	16µM*	-12%	0%	-3%[10.4 µM]	3%	-6%	4%	11%
COc1cc(OC)cc(C(=O)NNC(=S)NC(=O)c2cccnc2)c1	-3%	3%	2µM*	6%	3%	16µM*	7%	13%	9%	14%

Compound activity (PubChem)
